Columns and labels:
Test in all cases: PBM binding z-score (relative to random genomic background probes); higher = stronger binding; sequences stand for … in GC…GCGATTGACAGCGTAGAATGAAGG
[1] = tested on: PPARg:RXRa DBDmut IVT, anti-RXR (DBD mutation: RXRa K156A/R161A, NR concentration 270 nM, RXRa partner concentration 90 nM)
How it was run: (§1)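 Regression normalization was applied to scanned fluorescence from custom Agilent 4×180K protein-binding microarrays. Before scanning, arrays were incubated 1 h with ligand-free nuclear receptor dimers, and binding was detected with antibodies against each partner (one per run). Binding z-scores use the random background probes as reference.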

[2] = tested on: PPARg:RXRa IVT, anti-PPARg (NR concentration 270 nM, RXRa partner concentration 90 nM)
How it was run: as §1

[3] = tested on: PPARg DBDmut:RXRa IVT, anti-PPARg (DBD mutation: PPARg1 K132A/R137A, NR concentration 270 nM, RXRa partner concentration 90 nM)
How it was run: as §1

[4] = tested on: PPARg DBDmut IVT, anti-PPARg (DBD mutation: PPARg1 K132A/R137A, NR concentration 270 nM)
How it was run: as §1

[5] = tested on: PPARg homodimer (NR concentration 180 nM)
How it was run: as §1

[6] = tested on: PXR:RXRa (NR concentration 270 nM, RXRa partner concentration 90 nM)
How it was run: as §1

[7] = tested on: PXR homodimer (NR concentration 270 nM)
How it was run: as §1

[8] = tested on: RARa:RXR (NR concentration 270 nM, RXRa partner concentration 90 nM)
How it was run: as §1

[9] = tested on: RARa homodimer (NR concentration 270 nM)
How it was run: as §1

[10] = tested on: RARb:RXRa (NR concentration 270 nM, RXRa partner concentration 90 nM)
How it was run: as §1

Sequence | PBM binding z-score [1] | PBM binding z-score [2] | PBM binding z-score [3] | PBM binding z-score [4] | PBM binding z-score [5] | PBM binding z-score [6] | PBM binding z-score [7] | PBM binding z-score [8] | PBM binding z-score [9] | PBM binding z-score [10]
ACAGACAGGTGATGAAAGTAACTCAGGCTATCAT | -0.123 | 0.107 | 0.648 | -0.00926 | -0.948 | -0.313 | 0.153 | -0.63 | -0.762 | 0.0648
TCAGTCAGGTGAAGGTAACTCAGGTACGCAGTCG | 2.31 | 1.88 | 0.527 | -0.686 | 0.571 | 0.5 | 0.129 | 0.701 | 0.00869 | 1.52
CCTTACGGGTCACTCCAGGGTATAGCATCGGAGT | 2.07 | 3.17 | -0.61 | -0.915 | 2.12 | 3.89 | 0.022 | 3.65 | -0.123 | 3.54
TAGCCTAGGTCATGCGGGCCACTATAGTGTCGGC | 1.87 | 3.38 | -0.194 | 0.594 | 1.72 | 1.69 | -0.634 | 2.72 | 0.388 | 3.69
GCTTGTTGGTCAGTAAAAGGTCACACACCGGTCG | 1.37 | 3.04 | 0.573 | 0.581 | 3.31 | 4.71 | 1.12 | 5.45 | 1.86 | 4.32
ATCTCTAGGTAACCTAGTTCAGTGAATGCCGAAC | 4.08 | 4.62 | 1.92 | 1.24 | 1.02 | 1.02 | 0.262 | 0.692 | 0.202 | 0.704
ATCGAAAGGTCGCGGTGAGTATAGAGAAAGGGAA | 0.748 | 2.76 | 0.634 | 0.427 | 1.87 | 3.21 | 0.401 | 3.63 | 0.883 | 4.66
TAGCCTTGGTCAGATCGGGCCAGTATACGCTATA | -0.7 | -0.297 | -0.203 | -1.18 | -1.31 | -0.578 | -0.538 | -0.611 | -1.58 | 0.307
TCTCGGAGGACACGAACGGTCAGAGCTCGACATC | 1.13 | -0.161 | -0.337 | -0.995 | -0.693 | -0.215 | -0.654 | -0.0917 | -0.739 | 2.1
AGAACGAGGGCGATGAGTTGATAGCACGGGTGGC | 0.888 | 0.217 | -0.427 | -0.338 | -0.143 | 0.367 | 1.89 | -0.627 | -0.34 | 0.39
GCTTACGCGTCAAAGGTTATAGCATGAATAGAAT | -0.0505 | 0.407 | -0.0262 | 0.00309 | 1.46 | 2.22 | -0.288 | 3.3 | -0.0243 | 1.22
CCGACTGGGGAAAAGGTTACCATACTCAGTACGA | 0.816 | 2.89 | -0.258 | -0.129 | 1.18 | 0.978 | -0.181 | 1.8 | 0.0679 | 1.59
CCTCGGAGGCCAGAAGGTCAGAGCTGTCCGCTTT | -0.00859 | -0.274 | -1.71 | -1.89 | 0.843 | 1.32 | -0.625 | 2.12 | -0.274 | 2.98
AGAACGAGGGCACGCTGAGTTGAGAGCAGAGTAG | 4.1 | 3.68 | 0.22 | 0.203 | 0.469 | 1.01 | 0.0274 | 1.35 | -0.318 | 2.54
CCTCGGAGGACAAAAGGTCAGAGCTGTCCGCTTT | 1.07 | 1.62 | -0.684 | -1.47 | 4.04 | 3.72 | 0.0706 | 4.59 | 0.836 | 4.61
GCTTACGTGTCAAAGGTTATAGCATGAATAGAAT | 1.72 | 3.96 | 0.407 | 0.944 | 3.44 | 2.98 | -0.204 | 4.56 | 0.318 | 2.14
TCGTGTAGATCAAAGGTTAAGAAAGCCGAAGCCT | 0.876 | 2.22 | -0.315 | -0.277 | 1.21 | 1.9 | -0.215 | 2.68 | 0.495 | 1.86
CCGAGTAGGTTATGGGGCGTTCAGGCAACGGTGA | 2.68 | 2.65 | -0.225 | -0.53 | 0.696 | -0.0536 | -0.251 | 0.233 | -0.0281 | 0.904
CAGCCCAGGTCAGGGCCAGTATAGGAGGAACGTT | 0.375 | 1.26 | -1.13 | -1.33 | 0.907 | 0.95 | 0.194 | 1.49 | -0.138 | 3.45
CAAACTAGCTCACGAAAGGTCAAAGTCGAATGAC | 0.734 | 2.28 | 0.536 | 0.187 | 3.91 | 5.52 | 1.75 | 6.04 | 2.13 | 4.4
ACAGACAGGTGATGAAGGTAACTGAGGCTATCAT | 0.31 | 0.434 | 0.949 | 0.0407 | 0.301 | -0.124 | 0.0874 | 0.438 | 0.583 | 0.369
GCTAGTTGGTCAGTAAGAGGTCACACACCGGTCG | 0.963 | 2.75 | 0.167 | 0.349 | 2.96 | 4.78 | 1.57 | 5.53 | 2.06 | 3.73
TCATATAGGTAATACAGGTGTAAGTCGGCATCTA | 3.63 | 2.43 | 1.94 | 1.17 | 1 | 0.767 | 0.343 | 0.844 | 1.25 | 0.255
CCGAGAAGGTTATGGGGCATTCAGGCAACGGTGA | 0.959 | 1.38 | -0.265 | -0.895 | 1.08 | 0.668 | 0.111 | 1.54 | -0.0567 | 2.08

Sequence | PBM binding z-score [1] | PBM binding z-score [2] | PBM binding z-score [3] | PBM binding z-score [4] | PBM binding z-score [5] | PBM binding z-score [6] | PBM binding z-score [7] | PBM binding z-score [8] | PBM binding z-score [9] | PBM binding z-score [10]
CCTACTGGGCCAAAAACGTCATTGATGCCGATAA | 2.89 | 2.22 | -0.472 | -0.737 | 0.2 | -0.35 | -0.449 | -0.17 | -0.624 | -0.163
TAGCCTAGGTCATGCGGGCCAGGATAGTGTCGGC | 1.52 | 3 | -0.00181 | -0.781 | 0.191 | 1.29 | -0.269 | 1.89 | -0.855 | 3.74
GCTGCTAGGTCAACTGCTGGTCAGCTAAAGCTCG | 5.01 | 4.38 | -0.67 | -1.29 | 0.927 | 1.25 | -0.956 | 2.52 | -0.88 | 4.34
CGTCCAAGGTCAGAGAGGTCAGTTAATGCCGAGT | 3.01 | 3.3 | 0.545 | 0.19 | 6.18 | 6.24 | 12.6 | 5.94 | 3.51 | 5.22
GCACATAGGTAATACAAGGTGAAAGTCCGATTGT | 0.57 | 1.1 | 0.738 | 0.527 | 0.516 | 0.612 | -0.214 | 1.59 | 0.568 | 0.552
TCATATATGTAAATGCTAGGTGAAAGTCCGATCT | 2.12 | 0.736 | 1.47 | 0.87 | -0.136 | 0.601 | 0.0676 | 0.644 | 0.525 | 0.329
ACTAGCCGGCCAAGGGTCACTCAAGATTAGTCCG | -0.188 | 2.25 | -0.122 | -1.13 | 0.922 | 3 | -0.135 | 3.82 | -0.211 | 3.41
ATCTAAAGGTCGTGAGGTGAGTATACAGAAAGGC | 1.12 | 2.89 | 1.3 | 1.74 | 2.21 | 3.4 | 0.645 | 4.46 | 1.13 | 4.15
TGAATAAGGTTAAAGATCAGGGAACGTGGCGTCG | 1.52 | 2.45 | 0.601 | 0.358 | 1.06 | 1.73 | 0.429 | 3.27 | 0.953 | 2.35
CAAACTAGGTAAAGAGGTCAAAGTCCGCTTCCCG | 6.78 | 6.91 | 3.48 | 1.44 | 5.18 | 5.5 | 2.02 | 6.1 | 1.43 | 3.95
ACAGACAGGAGAGTGAAGGTAACTCAGCTGGACG | -0.0669 | 0.0769 | 0.725 | 0.294 | 0.433 | 0.0985 | 0.114 | 0.228 | 0.297 | 0.198
CCGATTGGGGCAAGGTTACCATAACGCACAGCCA | 1.32 | 1.29 | -0.839 | -0.45 | 0.0331 | 0.36 | -0.458 | 0.793 | -0.365 | 1.67
TCTTGTAGAGCAACAGGAGGTTAAGAAAGATCGA | 1.98 | 1.27 | 0.588 | 0.0668 | -0.265 | 0.413 | -0.46 | 0.506 | -0.541 | 0.184
CCTAGCAGGCCAGGATCACTCAAGCATTTCGCTT | 0.271 | -0.507 | -1.72 | -1.21 | -0.29 | -0.547 | -0.646 | -0.792 | -0.0748 | -0.149
GCTCGGAGGACAAGGCCAGAGCTTTGTCCGTAGA | -1.3 | -0.505 | -1.72 | -1.33 | -1.33 | -1.03 | -0.879 | -0.936 | -1.54 | 0.806
CTCGAAATGTCGGTTGAGGTGAGTATACGGATAA | -0.0159 | 0.503 | 0.298 | 0.408 | 0.0152 | 0.0277 | -0.637 | 0.341 | -0.1 | 0.334
TCTAGTTGGACAAAGGTCACACACTCGAAATGCG | 2.65 | 5.02 | 0.884 | 1.01 | 4.09 | 5.7 | 1.81 | 6.59 | 2.98 | 5.11
CGTCCAAGGTCTGCAGGTCAGTGAAAGCGACGTG | 0.404 | 0.652 | -0.578 | -0.887 | 0.2 | 0.243 | -0.548 | 0.466 | -0.728 | 2.16
CCTGCTAGGTCATGGTGAGCTAATCTACAGTATG | 4.15 | 3.71 | 1.17 | 0.341 | 0.897 | 1.14 | -0.321 | 2.29 | -0.0406 | 3.77
ATCTCGAGGTAAAGTTCAGTGAAAGATCGATAGA | 0.243 | 1.24 | 0.853 | 0.574 | 1.21 | 2.17 | 1.44 | 1.34 | 0.469 | 2.86
AATACAGGGTCATGGTAGGCCAGAGTACGCACAG | 2.45 | 4.41 | 2.48 | 1.13 | 3.31 | 4.8 | 0.859 | 5.21 | 1.28 | 4.25
CCGACTGGGGCAAAGGGTACCATACTCAGTACGA | 3.56 | 4.9 | -0.131 | -0.788 | 1.03 | -0.113 | -0.353 | 0.544 | -0.388 | 1.11
TCTTGCAGGCCAGAGGGTCACTCAAGAGGTACGG | 1.23 | 1.74 | 0.108 | 0.193 | 1.21 | 1.65 | -0.469 | 2.21 | -0.686 | 2.44
CCGACTGGGGCAGAAAGGTTACCATACCATCCGG | 1.62 | 2.01 | -0.897 | -0.652 | 1.04 | 0.796 | -0.416 | 1.49 | -0.549 | 1.74
